Activity calls are given as the source filed them. The calls were made as follows: active = hit-call score of the fitted dose curve at least 0.9, where 1 is the maximum; inactive = score below 0.9.
Key:
[1] = ATG_CRE_CIS: Attagene CIS-FACTORIAL HepG2 Assay for human cAMP Responsive Element (CRE) binding protein 3 (AID 2282926); conditions: HepG2 CRE cis-reporter, Attagene multiplexed mRNA; actives raise or lower the signal
How it was run: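 We dosed HepG2 cells bearing multiple cis-promoter reporter units for 24 h and measured reporter mRNA by RT-PCR with capillary electrophoresis detection. Bidirectional concentration-response fitting used DMSO as negative control.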

[2] = target: CCAAT/enhancer-binding protein beta (Homo sapiens) (UniProt P17676); assay: ATG_C_EBP_CIS: Attagene CIS-FACTORIAL HepG2 Assay for human CCAAT/Enhancer Binding Protein (C/EBP) beta (AID 2282927); conditions: HepG2 Attagene cis-factorial transcription factor reporter; actives raise or lower the signal
Sequence of CCAAT/enhancer-binding protein beta (Homo sapiens) (P17676 whole entry, looked up): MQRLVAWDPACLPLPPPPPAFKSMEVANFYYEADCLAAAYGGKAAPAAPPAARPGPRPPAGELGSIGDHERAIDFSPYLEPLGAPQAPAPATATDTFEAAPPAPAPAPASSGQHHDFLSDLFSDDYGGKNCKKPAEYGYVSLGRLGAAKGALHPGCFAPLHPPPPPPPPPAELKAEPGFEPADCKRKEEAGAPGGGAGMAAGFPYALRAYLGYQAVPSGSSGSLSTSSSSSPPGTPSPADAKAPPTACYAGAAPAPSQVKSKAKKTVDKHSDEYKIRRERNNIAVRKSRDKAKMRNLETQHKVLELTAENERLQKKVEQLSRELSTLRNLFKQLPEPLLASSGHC
How it was run: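 HepG2, transient MRTU transfection, 24 h treatment. RT-PCR plus CE fluorescence; DMSO negative control, bidirectional fit.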

[3] = ATG_CMV_CIS: Attagene CIS-FACTORIAL HepG2 Assay for human CMV (Internal Marker) (AID 2282928); conditions: HepG2 CMV promoter reporter, transcription factor profiling; actives raise or lower the signal;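 also: endpoint acts as a background internal control marker rather than a target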
How it was run: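 Endogenous transcription factor activity read in HepG2 via transfected cis-promoter reporter units. After 24 h dosing, reporter mRNA measured by RT-PCR/capillary electrophoresis; gain or loss of signal fit relative to DMSO.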

[4] = ATG_DR4_LXR_CIS: Attagene CIS-FACTORIAL HepG2 Assay for human Liver X Receptor (LXR), DR4 submotif (AID 2282929); conditions: HepG2 Attagene DR4 cis-reporter, mRNA transcription; actives raise or lower the signal
How it was run: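 DR4 cis-reporter in HepG2, 24 h exposure. Detection: RT-PCR, 6-FAM labelling, CE fragment analysis. Endpoint fitted bidirectionally, DMSO = baseline.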

[5] = target: Aryl hydrocarbon receptor (Homo sapiens) (UniProt P35869); assay: ATG_Ahr_CIS: Attagene CIS-FACTORIAL HepG2 Assay for human Aryl Hydrocarbon Receptor (Ahr) (AID 2282930); conditions: HepG2 AhR cis-factorial reporter transcription; actives raise or lower the signal
Sequence of Aryl hydrocarbon receptor (Homo sapiens) (P35869 whole entry, looked up): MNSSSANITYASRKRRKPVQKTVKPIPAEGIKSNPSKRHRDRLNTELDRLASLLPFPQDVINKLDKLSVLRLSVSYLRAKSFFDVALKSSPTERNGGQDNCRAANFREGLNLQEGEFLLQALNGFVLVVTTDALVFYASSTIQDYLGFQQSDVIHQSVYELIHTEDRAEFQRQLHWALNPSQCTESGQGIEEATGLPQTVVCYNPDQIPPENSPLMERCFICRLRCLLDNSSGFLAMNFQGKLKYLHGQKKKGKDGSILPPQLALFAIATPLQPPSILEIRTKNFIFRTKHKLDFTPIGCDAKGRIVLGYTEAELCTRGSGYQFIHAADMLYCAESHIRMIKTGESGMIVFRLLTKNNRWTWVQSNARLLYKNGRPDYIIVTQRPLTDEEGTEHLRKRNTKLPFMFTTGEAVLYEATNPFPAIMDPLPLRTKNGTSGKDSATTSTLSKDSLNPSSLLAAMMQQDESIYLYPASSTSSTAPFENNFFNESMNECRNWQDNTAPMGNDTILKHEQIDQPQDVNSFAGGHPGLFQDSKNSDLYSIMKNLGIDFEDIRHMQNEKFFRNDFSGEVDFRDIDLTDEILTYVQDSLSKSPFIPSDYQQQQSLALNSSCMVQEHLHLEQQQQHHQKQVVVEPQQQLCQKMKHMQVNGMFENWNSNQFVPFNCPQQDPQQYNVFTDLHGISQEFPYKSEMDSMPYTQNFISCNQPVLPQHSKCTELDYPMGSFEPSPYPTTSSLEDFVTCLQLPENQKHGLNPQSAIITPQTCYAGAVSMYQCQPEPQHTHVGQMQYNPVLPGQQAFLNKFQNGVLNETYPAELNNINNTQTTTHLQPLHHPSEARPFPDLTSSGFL
How it was run: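 Endogenous factor activity is tracked through cis-promoter reporter units transfected into HepG2 cells. Transcript levels at 24 h are read by fluorescent RT-PCR and capillary electrophoresis, with activity in either direction scored relative to DMSO.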

[6] = ATG_AP_1_CIS: Attagene CIS-FACTORIAL HepG2 Assay for human Activator Protein 1 (AP-1) (AID 2282931); conditions: HepG2 Attagene cis-factorial AP-1 reporter mRNA; actives raise or lower the signal
How it was run: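 Cis-regulated reporter units transiently expressed in HepG2 report endogenous transcription-factor activity. Signal: reporter mRNA at 24 h, via RT-PCR and fluorescent capillary electrophoresis. Endpoint derived by bidirectional fitting, DMSO as negative control.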

[7] = ATG_AP_2_CIS: Attagene CIS-FACTORIAL HepG2 Assay for human Activator Protein 2 (AP-2) (AID 2282932); conditions: HepG2 AP-2 cis-reporter, Attagene transcription factor profiling; actives raise or lower the signal
How it was run: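 Multiplexed mRNA reporter assay in HepG2: cis-regulated units report endogenous factor activity after 24 h treatment. Fluorescence from capillary electrophoresis of RT-PCR products gives the signal, with DMSO as baseline.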

[8] = ATG_BRE_CIS: Attagene CIS-FACTORIAL HepG2 Assay for human Bone Morphogenetic Protein (BMP) Response Element (BRE) (AID 2282933); conditions: HepG2 BMP response element reporter, Attagene transcription factor profiling; actives raise or lower the signal
How it was run: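 Endogenous transcription factor activity read in transiently transfected HepG2 cells after 24 h chemical exposure. Bidirectional curve fitting against DMSO; readout is reporter transcript level by RT-PCR with capillary electrophoresis of labelled products.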

[9] = target: Retinoic acid receptor alpha (Homo sapiens) (UniProt P10276); assay: ATG_DR5_RAR_CIS: Attagene CIS-FACTORIAL HepG2 Assay for human Retinoic Acid Receptor Alpha (RARE), DR5 submotif (AID 2282934); conditions: HepG2 Attagene cis-factorial RARE DR5 reporter, mRNA; actives raise or lower the signal;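 as to AC50: reporter responds to endogenous RAR alpha beta and gamma in HepG2 not RARA alone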
Sequence of Retinoic acid receptor alpha (Homo sapiens) (P10276 whole entry, looked up): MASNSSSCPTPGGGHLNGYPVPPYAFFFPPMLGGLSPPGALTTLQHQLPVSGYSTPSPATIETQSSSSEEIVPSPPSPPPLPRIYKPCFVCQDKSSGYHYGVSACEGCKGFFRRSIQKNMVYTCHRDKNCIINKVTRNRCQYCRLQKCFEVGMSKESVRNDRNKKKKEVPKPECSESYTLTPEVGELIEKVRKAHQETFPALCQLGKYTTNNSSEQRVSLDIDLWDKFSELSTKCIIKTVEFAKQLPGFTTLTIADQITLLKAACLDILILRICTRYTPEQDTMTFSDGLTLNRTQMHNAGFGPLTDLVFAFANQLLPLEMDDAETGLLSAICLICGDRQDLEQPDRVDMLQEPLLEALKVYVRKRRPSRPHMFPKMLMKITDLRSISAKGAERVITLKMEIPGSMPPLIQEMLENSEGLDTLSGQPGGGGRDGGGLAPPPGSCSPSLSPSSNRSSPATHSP
How it was run: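 After 24 h of chemical exposure, transiently transfected HepG2 cells were lysed for total RNA; the DR5-regulated reporter transcript was quantified via RT-PCR and capillary electrophoresis, with activity fitted bidirectionally against DMSO.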

[10] = target: Transcription factor E2F1 (Homo sapiens) (UniProt Q01094); assay: ATG_E2F_CIS: Attagene CIS-FACTORIAL HepG2 Assay for human E2F Transcription Factor 1 (AID 2282935); conditions: HepG2 Attagene cis-reporter, E2F reporter RNA transcripts; actives raise or lower the signal
Sequence of Transcription factor E2F1 (Homo sapiens) (Q01094 whole entry, looked up): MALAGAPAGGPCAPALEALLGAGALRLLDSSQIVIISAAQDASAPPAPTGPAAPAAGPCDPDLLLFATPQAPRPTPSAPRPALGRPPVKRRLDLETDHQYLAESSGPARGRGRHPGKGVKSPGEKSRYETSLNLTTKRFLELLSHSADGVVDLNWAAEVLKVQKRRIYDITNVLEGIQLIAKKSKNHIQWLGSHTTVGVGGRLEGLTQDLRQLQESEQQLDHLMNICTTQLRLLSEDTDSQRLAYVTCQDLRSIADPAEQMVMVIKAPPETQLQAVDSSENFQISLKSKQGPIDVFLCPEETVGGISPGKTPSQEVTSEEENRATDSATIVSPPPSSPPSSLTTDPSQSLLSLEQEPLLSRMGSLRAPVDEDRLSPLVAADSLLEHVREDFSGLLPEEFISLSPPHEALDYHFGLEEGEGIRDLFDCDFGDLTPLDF
How it was run: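 Measures reporter transcript levels via RT-PCR with capillary electrophoresis detection in HepG2 cells harboring cis-regulated reporter units; 24 h post-dose; bidirectional curve fitting with DMSO as baseline.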

[11] = ATG_E_Box_CIS: Attagene CIS-FACTORIAL HepG2 Assay for human Enhancer Box (E-box) (AID 2282936); conditions: HepG2 E-box cis-reporter transcription, actives raise or lower the signal
How it was run: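 First, HepG2 cells receive multiple cis-regulated reporter constructs by transient transfection. Next, chemicals are applied for 24 h. Finally, reporter mRNA is quantified via RT-PCR and capillary electrophoresis, with DMSO as baseline.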

[12] = ATG_M_61_CIS: Attagene CIS-FACTORIAL HepG2 Assay for M61 Transcription Factor (Internal Marker) (AID 2282937); conditions: HepG2 Attagene CIS-FACTORIAL M61 internal marker reporter; actives raise or lower the signal
How it was run: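 Background-control endpoint: HepG2 cells with cis-regulated reporter constructs, 24 h exposure, reporter mRNA detected via fluorescent primer extension and capillary electrophoresis; values from bidirectional fitting with DMSO baseline.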

[13] = ATG_EGR_CIS: Attagene CIS-FACTORIAL HepG2 Assay for human Early Growth Response 1 (EGR1) (AID 2282938); conditions: HepG2 Attagene CIS-FACTORIAL EGR reporter mRNA; actives raise or lower the signal
How it was run: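 Endpoint derived by bidirectional fitting versus DMSO vehicle. Method: cis-promoter reporter units transfected into HepG2, 24 h dosing, RNA isolation, RT-PCR with 6-FAM primer extension and HpaI digestion, then capillary electrophoresis fluorescence detection.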

[14] = ATG_M_19_CIS: Attagene CIS-FACTORIAL HepG2 Assay for M19 Transcription Factor (Internal Marker) (AID 2282939); conditions: HepG2 Attagene CIS-FACTORIAL M19 internal marker reporter; actives raise or lower the signal
How it was run: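 Internal marker readout, fitted in both directions against DMSO, from HepG2 cells carrying transfected cis-element reporter constructs; RT-PCR and capillary electrophoresis of reporter mRNA after 24 h exposure.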

Measured: AC50

O=C(Nc1ccc(Br)cc1)c1cc(Br)cc(Br)c1O
active: [5] 630 nM | [8] 13.3 µM | [9] 4.76 µM | [13] 52.9 µM
inactive: all other assays above

CCOP(=S)(OCC)Oc1ccc(Cl)cc1Cl
active: [3] 63 µM
not listed: [11] | [14]
inactive: all other assays above

CC(C)(COCC1CO1)COCC1CO1 (centres undefined)
inactive: all assays above

CC(=O)CN(CC(C)=O)N=O
not listed: [13]
inactive: all other assays above

C=CC(=O)[O][Sn]([CH2]CCC)([CH2]CCC)[CH2]CCC
inactive: [2] | [3] | [7] | [10] | [12] | [14]
active: [1] 0.412 µM | [4] 0.607 µM | [5] 704 nM | [6] 0.128 µM | [8] 0.217 µM | [9] 0.0229 µM | [11] 0.551 µM | [13] 0.412 µM

O=[N+]([O-])c1ccc(Cl)c([N+](=O)[O-])c1
active: [4] 5.36 µM | [7] 6.06 µM | [13] 6.18 µM
not listed: [11]
inactive: all other assays above

Oc1ccc(Cc2ccc(O)cc2)cc1
active: [3] 77.1 µM
inactive: all other assays above

N#CCCC(Br)(C#N)CBr (centres undefined)
active: [1] 53.5 µM | [3] 62.1 µM | [5] 33400 nM | [7] 49.9 µM | [9] 55.3 µM | [11] 62.4 µM
not listed: [13]
inactive: all other assays above

O=C=Nc1ccc(Cl)cc1
inactive: all assays above

CC(O)(CS(=O)(=O)c1ccc(F)cc1)C(=O)Nc1ccc(C#N)c(C(F)(F)F)c1 (centres undefined)
active: [8] 98.5 µM
inactive: all other assays above

CNC(=O)N(C)c1nc2ccccc2s1
active: [5] 1080 nM
inactive: all other assays above

CCCCOP(=O)(CCCC)OCCCC
not listed: [13]
inactive: all other assays above

O=C1C[C@@H]2OCC=C3CN4CC[C@]56c7ccccc7N1[C@H]5[C@H]2[C@H]3C[C@H]46
inactive: all assays above

C#CCOC(=O)/C=C(C)/C=C/CC(C)CCCC(C)C (centres undefined)
active: [1] 39.7 µM | [3] 36.9 µM | [4] 96.1 µM | [6] 55.3 µM
inactive: all other assays above

COc1nn(C(=O)NS(=O)(=O)c2ccccc2OC(F)(F)F)c(=O)n1C
not listed: [13]
inactive: all other assays above

Cc1ccc(CCl)cc1
inactive: all assays above

COP(=S)(OC)Oc1cc(Cl)c(I)cc1Cl
active: [1] 29.6 µM | [2] 27.9 µM | [3] 50.2 µM | [4] 46.6 µM | [7] 22.5 µM | [11] 34.7 µM
not listed: [13]
inactive: all other assays above

CC(C)CC(C)(c1ccc(O)cc1)c1ccc(O)cc1
active: [4] 11.1 µM | [6] 11.1 µM | [13] 17.5 µM
inactive: all other assays above

From PubChem BioAssay (EPA / NIEHS)
